In PubChem BioAssay (EPA / NIEHS):
The source made the active and inactive calls. How the source made its calls: active means hit-call score of the fitted dose curve at least 0.9, where 1 is the maximum; inactive means score below 0.9.

Tests used:
Settings in all cases: mRNA level, 48 h; actives raise or lower the signal
[1] = read-out: Cyclin D2 (CCND2), CCND2 (gene 894); assay: LTEA_HepaRG_CCND2: Life Technologies and Expression Analysis (LTEA) Assay for Cyclin D2 (CCND2) using HepaRG (AID 2283449);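 further: CCND2 transcript measured by TaqMan qRT-PCR and normalised to three housekeeping genes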
Outline: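 In this HepaRG study, an eight-point concentration series (max 100 uM, 0.5% DMSO) is applied for 48 h. CCND2 mRNA change is derived by qRT-PCR normalised to ACTB, GAPDH and POLR2A.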

[2] = read-out: Cyclin Dependent Kinase Inhibitor 1A (CDKN1A), CDKN1A (gene 1026); assay: LTEA_HepaRG_CDKN1A: Life Technologies and Expression Analysis (LTEA) Assay for Cyclin Dependent Kinase Inhibitor 1A (CDKN1A) using HepaRG (AID 2283450)
Outline: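 Differentiated HepaRG cells in serum-free induction medium, exposed 48 h in duplicate to eight half-log concentrations up to 100 uM in 0.5% DMSO. mRNA measured by TaqMan qRT-PCR, normalized to ACTB, GAPDH, POLR2A; bidirectional fit versus DMSO.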

[3] = read-out: catalase (CAT), CAT (gene 847); assay: LTEA_HepaRG_CAT: Life Technologies and Expression Analysis (LTEA) Assay for catalase (CAT) using HepaRG (AID 2283452)
Outline: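 Differentiated HepaRG cells in serum-free induction medium were dosed 48 h in duplicate, eight half-log concentrations from 100 uM in 0.5% DMSO. Transcript measured by TaqMan qRT-PCR, normalised to ACTB/GAPDH/POLR2A, fitted bidirectionally against DMSO.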

[4] = read-out: flavin-containing dimethylaniline monooxygenases 3 (FMO3), FMO3 (gene 2328); assay: LTEA_HepaRG_FMO3: Life Technologies and Expression Analysis (LTEA) Assay for flavin-containing dimethylaniline monooxygenases 3 (FMO3) using HepaRG (AID 2283453);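 on AC50: FMO3 transcript by TaqMan qRT-PCR normalized to ACTB GAPDH and POLR2A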
Outline: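 FMO3 transcript quantified by TaqMan qRT-PCR against three housekeeping genes after 48 h chemical exposure of HepaRG cells. Eight-point half-log series, top 100 uM, 0.5% DMSO vehicle; phenobarbital 1mM induction control; up- or down-regulation fitted.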

[5] = read-out: Cytochrome P450 (CYP1A1), CYP1A1 (gene 1543); assay: LTEA_HepaRG_CYP1A1: Life Technologies and Expression Analysis (LTEA) Assay for Cytochrome P450 (CYP1A1) using HepaRG (AID 2283454)
Outline: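 Differentiated human HepaRG cells, after 48 h plating, exposed in duplicate for 48 h in serum-free induction medium to 8 half-log concentrations up to 100 uM in 0.5% DMSO. CYP1A1 mRNA by qRT-PCR, normalized to ACTB/GAPDH/POLR2A; bidirectional fit versus DMSO.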

[6] = read-out: CFLAR gene, CFLAR (gene 8837); assay: LTEA_HepaRG_CFLAR: Life Technologies and Expression Analysis (LTEA) Assay for CFLAR gene using HepaRG (AID 2283455)
Outline: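 Gain- or loss-of-signal changes in CFLAR transcript were fitted bidirectionally relative to 0.5% DMSO. Cells (HepaRG, duplicate wells) were dosed for 48 h across eight half-log concentrations topping at 100 uM; quantitation by TaqMan qRT-PCR.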

[7] = read-out: Forkhead box O1 (FOXO1), FOXO1 (gene 2308); assay: LTEA_HepaRG_FOXO1: Life Technologies and Expression Analysis (LTEA) Assay for Forkhead box O1 (FOXO1) using HepaRG (AID 2283456)
Outline: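 Using one lot of HepaRG hepatic cells kept in 0.5% DMSO, the team applied test chemicals in duplicate, half-log dilutions from 100 uM, for 48 h. Expression, normalised to ACTB/GAPDH/POLR2A, was compared with vehicle in either direction.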

[8] = read-out: growth arrest and DNA damage 45 (GADD45A), GADD45A (gene 1647); assay: LTEA_HepaRG_GADD45A: Life Technologies and Expression Analysis (LTEA) Assay for growth arrest and DNA damage 45 (GADD45A) using HepaRG (AID 2283458)
Outline: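 GADD45A expression was measured by TaqMan qRT-PCR against three housekeeping genes (ACTB, GAPDH, POLR2A) after 48 h treatment of HepaRG cells. Eight-point half-log series up to 100 uM in 0.5% DMSO, run in duplicate.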

[9] = read-out: Forkhead box O3 (FOXO3), FOXO3 (gene 2309); assay: LTEA_HepaRG_FOXO3: Life Technologies and Expression Analysis (LTEA) Assay for Forkhead box O3 (FOXO3) using HepaRG (AID 2283459)
Outline: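 Gene-expression endpoint: FOXO3 transcript level by qRT-PCR in HepaRG cultures treated 48 h with chemicals up to 100 uM (half-log, 0.5% DMSO vehicle).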

[10] = read-out: growth arrest and DNA damage 45 (GADD45B), GADD45B (gene 4616); assay: LTEA_HepaRG_GADD45B: Life Technologies and Expression Analysis (LTEA) Assay for growth arrest and DNA damage 45 (GADD45B) using HepaRG (AID 2283461)
Outline: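 Differentiated human HepaRG cells in serum-free induction medium exposed 48 h in duplicate to eight concentrations, top 100 uM, half-log steps, 0.5% DMSO. GADD45B mRNA by TaqMan qRT-PCR, normalized to ACTB, GAPDH, POLR2A; bidirectional fit versus DMSO.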

[11] = read-out: ABC Transporter (ABCC3), ABCC3 (gene 8714); assay: LTEA_HepaRG_ABCC3: Life Technologies and Expression Analysis (LTEA) Assay for ABC Transporter (ABCC3) using HepaRG (AID 2283462)
Outline: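 Differentiated human HepaRG cells exposed 48 h in serum-free induction medium, 0.5% DMSO vehicle, 8-point half-log series to 100 uM in duplicate. ABCC3 mRNA by qRT-PCR, normalised to ACTB, GAPDH, POLR2A; bidirectional fit vs DMSO.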

[12] = read-out: ABC Transporter (ABCB11), ABCB11 (gene 8647); assay: LTEA_HepaRG_ABCB11: Life Technologies and Expression Analysis (LTEA) Assay for ABC Transporter (ABCB11) using HepaRG (AID 2283463)
Outline: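 Using HepaRG cultures held in 0.5% DMSO, chemicals were tested at half-log dilutions from 100 uM for 48 h. Induction or suppression of ABCB11 mRNA, normalized to ACTB, GAPDH and POLR2A, was fitted bidirectionally against vehicle.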

[13] = read-out: ABC Transporter (ABCC2), ABCC2 (gene 1244); assay: LTEA_HepaRG_ABCC2: Life Technologies and Expression Analysis (LTEA) Assay for ABC Transporter (ABCC2) using HepaRG (AID 2283464)
Outline: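 Differentiated HepaRG cells in serum-free induction medium exposed 48 h to eight half-log concentrations up to 100 uM, 0.5% DMSO, in duplicate. ABCC2 mRNA measured by qRT-PCR (TaqMan, Fluidigm), normalized to ACTB, GAPDH and POLR2A. Fitted in both directions against DMSO.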

[14] = read-out: Broad substrate specificity ATP-binding cassette transporter ABCG2 (Homo sapiens) (UniProt Q9UNQ0); assay: LTEA_HepaRG_ABCG2: Life Technologies and Expression Analysis (LTEA) Assay for ABC Transporter (ABCG2) using HepaRG (AID 2283465)
Outline: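 Gene expression of ABCG2 in HepaRG liver cells is quantified by qRT-PCR following 48 h exposure across an eight-point series topping at 100 uM. Values come from bidirectional fitting relative to DMSO vehicle.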

[15] = read-out: ATP-citrate lyase (ACLY), ACLY (gene 47); assay: LTEA_HepaRG_ACLY: Life Technologies and Expression Analysis (LTEA) Assay for ATP-citrate lyase (ACLY) using HepaRG (AID 2283466)
Outline: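 ACLY expression changes in human HepaRG liver cells are quantified by qRT-PCR after 48 h exposure to test chemicals (maximum 100 uM, half-log steps). Values are fitted in both directions relative to 0.5% DMSO vehicle.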

[16] = read-out: Peroxisomal acyl-coenzyme A oxidase 1 (ACOX1) gene, ACOX1 (gene 51); assay: LTEA_HepaRG_ACOX1: Life Technologies and Expression Analysis (LTEA) Assay for Peroxisomal acyl-coenzyme A oxidase 1 (ACOX1) gene using HepaRG (AID 2283467)
Outline: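 Human HepaRG hepatic cultures, 48 h treatment with test chemicals up to 100 uM. ACOX1 expression read by qRT-PCR relative to 0.5% DMSO vehicle.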

[17] = read-out: Alkaline Phosphatase, Placental (ALPP) gene, ALPP (gene 250); assay: LTEA_HepaRG_ALPP: Life Technologies and Expression Analysis (LTEA) Assay for Alkaline Phosphatase, Placental (ALPP) gene using HepaRG (AID 2283468)
Outline: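 HepaRG cells plated 48 h, then exposed in duplicate for 48 h in serum-free induction medium to 8-point half-log series from 100 uM in 0.5% DMSO. ALPP mRNA by TaqMan qRT-PCR, normalized to ACTB/GAPDH/POLR2A; bidirectional fit versus DMSO.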

[18] = read-out: Cyclin D1 (CCND1), CCND1 (gene 595); assay: LTEA_HepaRG_CCND1: Life Technologies and Expression Analysis (LTEA) Assay for Cyclin D1 (CCND1) using HepaRG (AID 2283451)
Outline: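 Differentiated HepaRG cells exposed 48 h in serum-free induction medium to eight half-log concentrations from 100 uM top, 0.5% DMSO, duplicates. CCND1 mRNA measured by Fluidigm TaqMan qRT-PCR, normalised to ACTB, GAPDH, POLR2A; bidirectional fit.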

Measured: AC50

Broad substrate specificity ATP-binding cassette transporter ABCG2 (Homo sapiens), sequence (Q9UNQ0 whole entry, looked up): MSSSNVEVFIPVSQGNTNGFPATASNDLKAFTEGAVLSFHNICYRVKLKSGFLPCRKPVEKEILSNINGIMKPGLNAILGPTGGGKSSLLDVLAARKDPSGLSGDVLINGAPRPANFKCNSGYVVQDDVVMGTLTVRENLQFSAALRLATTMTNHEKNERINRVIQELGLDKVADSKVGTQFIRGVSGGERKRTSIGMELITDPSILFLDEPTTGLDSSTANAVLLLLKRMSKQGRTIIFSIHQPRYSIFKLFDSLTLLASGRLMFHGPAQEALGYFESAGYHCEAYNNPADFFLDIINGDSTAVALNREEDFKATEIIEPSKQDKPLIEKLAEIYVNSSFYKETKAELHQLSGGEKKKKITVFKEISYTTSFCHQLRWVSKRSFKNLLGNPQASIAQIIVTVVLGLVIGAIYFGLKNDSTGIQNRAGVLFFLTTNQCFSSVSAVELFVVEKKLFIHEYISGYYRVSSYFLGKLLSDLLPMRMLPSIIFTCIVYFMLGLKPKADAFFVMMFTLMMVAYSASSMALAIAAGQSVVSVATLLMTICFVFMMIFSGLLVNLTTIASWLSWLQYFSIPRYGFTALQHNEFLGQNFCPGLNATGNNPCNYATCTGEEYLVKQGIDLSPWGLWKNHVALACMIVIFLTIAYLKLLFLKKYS

COCCOCCOC
active: [5] 1.22 µM | [6] 0.253 µM | [7] 2.22 µM | [8] 0.998 µM | [9] 9.92 µM | [12] 0.922 µM | [14] 1.37 µM | [16] 9.92 µM
not listed: [18]
inactive: all other assays above

O=c1c(O)c(-c2ccc(O)c(O)c2)oc2cc(O)cc(O)c12
active: [4] 80 µM | [5] 0.634 µM | [12] 76.7 µM
not listed: [1] | [18]
inactive: all other assays above

Nc1ccccc1N
inactive: [14] | [17]
active: [2] 50 µM | [3] 61.7 µM | [4] 63.7 µM | [5] 3.28 µM | [6] 61.4 µM | [7] 82.2 µM | [8] 50 µM | [9] 63.3 µM | [10] 50 µM | [11] 71.9 µM | [13] 71 µM | [16] 62.3 µM

CCCCCCC(=O)OCC
active: [5] 33.1 µM
not listed: [1]
inactive: all other assays above
